This passage reports outcome and AC50 results from PubChem BioAssay (EPA / NIEHS).

Some compounds were tested as several samples or in several runs, with calls that do not always agree. Active and inactive are the calls of the source. How the source made its calls: active means hit-call score of the fitted dose curve at least 0.9, where 1 is the maximum; inactive means score below 0.9.

The nature of this assay: ATG_EGR_CIS: Attagene CIS-FACTORIAL HepG2 Assay for human Early Growth Response 1 (EGR1) (AID 2282938). The settings on record: HepG2 Attagene CIS-FACTORIAL EGR reporter mRNA; actives raise or lower the signal. As for the experimental part: ATG_CIS is a cell-based, multiplexed-readout assay that uses HepG2, a human liver cell line, with measurements taken at 24 hours after chemical dosing in a 24-well plate.ATG_EGR_CIS is one of 52 assay component(s) measured or calculated from the ATG_CIS assay. It is designed to make measurements of mRNA induction, a form of inducible reporter, as detected with fluorescence intensity signals by Reverse transcription polymerase chain reaction (RT-PCR) and Capillary electrophoresis technology.Data from the assay component ATG_EGR_CIS was analyzed into 1 assay endpoint. This assay endpoint, ATG_EGR_CIS, was analyzed with bidirectional fitting relative to DMSO as the negative control and baseline of activity. Using a type of inducible reporter, measures of mRNA for gain or loss-of-signal activity can be used to understand the reporter gene at the transcription factor-level as they relate to the gene EGR1. Furthermore, this assay endpoint can be referred to as a primary readout, because this assay has produced multiple assay endpoints where this one serves a reporter gene function. To generalize the intended target to other relatable targets, this assay endpoint is annotated to the dna binding intended target family, where the subfamily is zinc finger.
Human liver HepG2 cells are transiently transfected with multiple reporter transcription units (MRTUs) in 6-well plates using FuGene 6 reagent (Roche; 3 ml FuGene/1 mg DNA). The MRTU constructs are regulated by a cis-regulating element (promoter). […] A major difference between the CIS and TRANS system is that in CIS activities of endogenous TFs are measured, whereas the TRANS assay evaluates changes in activities of exogenous, chimeric NR-Gal4 proteins. […] At the end of 24 hour incubation, total RNA was isolated using TriZol reagent (Invitrogen). The isolated RNA is then reverse-transcribed using oligo(dT) primer and Mo-MLV reverse transcriptase (Invitrogen) with DNAse I (Ambion) treatment for 30 min. The one-tenth of the produced cDNA was amplified by PCR using Taq DNA polymerase (Invitrogen) and two reporter sequence-specific primers. The PCR products were fluorescently labeled by primer extension with 6-arboxyfluorescein (6-FAM) 5'-labeled reporter sequence-specific primer (2 min at 95 C, 20 s at 68 C and 10 min at 72 C) and these products were digested with 5U of HpaI (New England Biolabs) for 2h at 37 C. The fragments were purified using Qiaquick PCR columns (Qiagen), analyzed on an ABI 3130xL genetic analyzer (Applied Biosystems) with peak positions identified by using a set of X-rhodamine (ROX)-labeled MapMarker1000 molecular weight standards (BioVentures). The raw capillary electrophoresis data was processed using Attagraph software (Attagene).
For the molecule `CCO[Si](CCC1CCC2OC2C1)(OCC)OCC` (stereo not given), the result was inactive.

Take `C=CC(C)(CCC=C(C)C)OC(C)=O` (stereo not given): the molecule was classed as inactive.

Regarding `Cc1ccc(C)c(S(=O)(=O)O)c1`, the outcome was inactive.

Regarding `O=C1OC(=O)c2cc(-c3ccc4c(c3)C(=O)OC4=O)ccc21`, the call was inactive.

For the molecule `O=C(CC(=O)C(F)(F)C(F)(F)C(F)(F)F)c1cccs1`, the outcome was inactive.

For `CC1CCC(CO)CC1` (stereo not given), the call was inactive.

With `C=CC(=O)OCCN(CC)CC`, the AC50 – broadly, the concentration at which the activity in the assay is half-maximal – was 54.4 µM (active).

With `CCCCCCCCCCCC[N+](C)(C)Cc1ccccc1`, the concentration at half-maximal activity (AC50) is 17.3 µM (active) and the outcome was inactive.

For the molecule `CCCCCCCC(OC)OC`, the call was inactive.

Consider `CCC(=O)O`, for which the molecule was called inactive.

With `CCN(CCC#N)c1ccccc1`, the call was inactive.

As for `CCCCCCCCCCCC(=O)O`, the call was inactive.

With `COC(=O)CC(C(C)=O)C(=O)OC` (stereo not given), the call was inactive.

In the case of `NCCN`, the result was inactive.

`COCN(COC)c1nc(N(COC)COC)nc(N(COC)COC)n1`: the outcome was inactive.

`Brc1cc(Br)c(Oc2c(Br)cc(Br)c(Br)c2Br)cc1Br`: the molecule was classed as inactive.

As to `CCc1ccccc1O`, the call was inactive.

Consider `COc1cccc(O)c1`, for which the molecule was called inactive.

For `C=C(c1ccc(C(=O)O)cc1)c1cc2c(cc1C)C(C)(C)CCC2(C)C`, the molecule was classed as inactive and the AC50 was 11.1 µM (active).

Turning to `O=C1c2ccc(O)c(O)c2C(=O)c2c(O)ccc(O)c21`, the result was inactive.

With `FC(F)=C(F)C(F)(F)C(F)(F)C(F)(F)C(F)F`, the molecule was classed as inactive.

Consider `O=C(Nc1ccc(Cl)c(Cl)c1)c1cc(Cl)cc(Cl)c1O`, for which the AC50 was 8.8 µM (active).

Consider `O=c1cc(-c2ccccc2)oc2ccc3ccccc3c12`, for which the call was inactive.

On to `Clc1ccc2c(Cl)ccnc2c1`, for which the molecule was classed as inactive.

On to `CCC(C)c1ccccc1O` (stereo not given), for which the outcome was inactive.

For the molecule `C=CC(=O)OCCC(F)(F)C(F)(F)C(F)(F)C(F)(F)C(F)(F)C(F)(F)C(F)(F)C(F)(F)F`, the molecule was called inactive.

On to `COc1cc(OC)nc(NC(=O)NS(=O)(=O)Nc2ccccc2C(=O)N(C)C)n1`, for which the result was inactive.

In the case of `CC1=NN(c2ccccc2)C(=O)C1`, the molecule was called inactive.

Take `O=C(NCc1ncc(C(F)(F)F)cc1Cl)c1c(Cl)cccc1Cl`: the result was inactive.

Regarding `CC(O)COc1ccccc1` (stereo not given), the outcome was inactive.

For `CCOC=C(C(=O)OCC)C(=O)OCC`, the outcome was inactive.

With `COC(=O)C(F)(F)C(F)(F)C(F)(F)F`, the molecule was called inactive.

Consider `O=S(=O)(O)C(F)(F)C(F)(F)C(F)(F)C(F)(F)C(F)(F)C(F)(F)C(F)(F)C(F)(F)C(F)(F)C(F)(F)F`, for which the result was inactive.

For the molecule `O=C(NO)c1ccccc1`, the call was inactive.

`O=C(c1ccccc1)c1ccccc1`: the outcome was inactive.

In the case of `C=CC(=O)OCC(CO)(COCC(COC(=O)C=C)(COC(=O)C=C)COC(=O)C=C)COC(=O)C=C`, the AC50 was 3.04 µM (active).

As for `c1cc2cccc3c4cccc5cccc(c(c1)c23)c54`, the call was inactive.

Take `Cc1cc(C(=C2C=CC(=Nc3ccc(S(=O)(=O)O)cc3)C=C2)c2ccc(Nc3ccc(S(=O)(=O)O)cc3)cc2)cc(S(=O)(=O)O)c1N`: the outcome was inactive.
